# Experimental data as given in PubChem BioAssay (EPA / NIEHS).
# Results filed as inconclusive are left out. The source made the active and inactive calls. Rule for the calls, unless noted: active = hit-call score of the fitted dose curve at least 0.9, where 1 is the maximum; inactive = score below 0.9.
# Columns and labels:
# [1] = CCTE_Shafer_MEA_dev_per_burst_spike_percent: CCTE's Neural Network Formation Assay for Percent of Spikes in a Burst, Shafer Lab (AID 2284032);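 for AC50: fitted as a decrease in burst spike percentage below DMSO baseline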
# In short: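 Rat primary cortical neurons on 16-electrode MEA wells, dosed from plating day 0 for 12 days with renewal on DIV 5 and 9; spikes-in-bursts percentage averaged over bursting electrodes, collapsed as AUC across days 5, 7, 9, 12; loss direction versus DMSO.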
# [2] = CCTE_Shafer_MEA_dev_active_electrodes_number: CCTE's Neural Network Formation Assay for Number of Active Electrodes, Shafer Lab (AID 2284040; active = hit-call score of the fitted dose curve at least 0.9, where 1 is the maximum;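 for AC50: potency for loss of active electrodes versus DMSO so lower counts are hits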)
# In short: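 Primary rat cortical neurons on 16-electrode MEA wells, exposed from day 0 through day 12 with compound renewed at DIV 5 and 9 feeds. Active electrodes (mean firing ≥5 spikes/min) counted at DIV 5, 7, 9, 12; trapezoidal AUC across days, loss-of-signal versus DMSO.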
# [3] = CCTE_Shafer_MEA_dev_burst_rate: CCTE's Neural Network Formation Assay for Burst Rate, Shafer Lab (AID 2284042)
# In short: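 Cells plated, treated day 0; recorded DIV 5, 7, 9, 12; fed and re-treated DIV 5, 9. Endpoint: bursts per recording time, active-electrode well mean, trapezoidal AUC, fitted in decreasing direction against DMSO baseline.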
# [4] = molecular target: Estrogen receptor (Homo sapiens) (UniProt P03372); test: CCTE_Deisenroth_AIME_384WELL_LUC_Active: CCTE's 384-well Estrogen Receptor Transactivation Assay with AIME metabolic competence (ERTA luciferase; metabolism positive), Deisenroth Lab (AID 2284030; active = hit-call score of the fitted dose curve at least 0.9, where 1 is the maximum)
# In short: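 AIME metabolism-positive mode: chemicals 0.002 - 200 uM, 2 h with alginate-bound PB/BNF-induced rat S9 → medium to VM7Luc4E2 ERTA, 24 h → luciferase. Positive fit vs 17beta-estradiol; n=4 typical.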
# [5] = CCTE_Deisenroth_AIME_384WELL_CTox_Active: Cytotoxicity Assessment (CTOX) in CCTE's 384-well Estrogen Receptor Transactivation Assay with AIME metabolic competence (metabolism positive), Deisenroth Lab (AID 2284037; active = hit-call score of the fitted dose curve at least 0.9, where 1 is the maximum;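 note: activity means signal loss indicating cell death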)
# In short: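 Chemicals pre-incubated 2 hours with alginate-immobilised phenobarbital/beta-naphthoflavone-induced male Sprague Dawley rat liver S9, then conditioned medium applied 24 hour to VM7Luc4E2 cells. Viability by fluorogenic protease substrate; 10-point series 0.002 - 200 uM.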
# [6] = molecular target: Estrogen receptor (Homo sapiens) (UniProt P03372); test: CCTE_Deisenroth_AIME_384WELL_LUC_Inactive: CCTE's 384-well Estrogen Receptor Transactivation Assay without AIME metabolic competence (ERTA luciferase; metabolism negative), Deisenroth Lab (AID 2284038; active = hit-call score of the fitted dose curve at least 0.9, where 1 is the maximum;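 note: VM7Luc4E2 breast cells given medium preincubated 2 h with S9-free microspheres; hits raise estrogen receptor luciferase signal so potencies reflect agonists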)
# In short: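 Metabolism-negative mode: chemicals (10-point, 0.002–200 uM) held 2 h with alginate-water microspheres, then conditioned medium applied to VM7Luc4E2 cells for 24 h. Luciferase induction referenced to 17beta-estradiol.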
# [7] = CCTE_Deisenroth_AIME_384WELL_CTox_Inactive: Cytotoxicity Assessment (CTOX) in CCTE's 384-well Estrogen Receptor Transactivation Assay without AIME metabolic competence (metabolism negative), Deisenroth Lab (AID 2284039; active = hit-call score of the fitted dose curve at least 0.9, where 1 is the maximum;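 note: cell viability via live-cell protease substrate cleaved to fluorescent probe; cells exposed 24 h to medium preincubated 2 h with alginate-water beads without S9; loss of fluorescence signal means loss of viability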)
# In short: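 Metabolism-negative arm: chemicals (10-point, 0.002 - 200 uM) preincubated 2 h with alginate-water lids, medium moved onto VM7Luc4E2 cells for 24 h. Fluorescent live-cell protease readout; bidirectional curve fit.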
# [8] = molecular target: Estrogen receptor (Homo sapiens) (UniProt P03372); test: CCTE_Deisenroth_AIME_384WELL_LUC_Shift: CCTE's 384-well Estrogen Receptor Transactivation Assay with AIME metabolic competence data shift (ERTA luciferase; difference in metabolism positive and negative), Deisenroth Lab (AID 2284041);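 note: shift is response with S9 minus without S9 so positive means metabolism raised ER signal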
# In short: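 Chemicals (0.002–200 uM, 10 points) pre-incubated 2 h with alginate-encapsulated induced male Sprague Dawley rat liver S9 or S9-free, then medium applied 24 h to VM7Luc4E2 cells; luciferase. Endpoint is per-concentration difference, S9-positive minus negative.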
# [9] = CCTE_Deisenroth_AIME_96WELL_CTox_Active: Cytotoxicity Assessment (CTOX) in CCTE's 96-well Estrogen Receptor Transactivation Assay with AIME metabolic competence (metabolism positive), Deisenroth Lab (AID 2284028; active = hit-call score of the fitted dose curve at least 0.9, where 1 is the maximum)
# In short: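 Chemicals (0.002–200 uM) were first incubated 2 h with alginate-immobilized phenobarbital/beta-naphthoflavone-induced male rat liver S9; conditioned medium then went onto VM7Luc4E2 cells for 24 h, with viability read by protease-substrate fluorescence, fitted bidirectionally.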
# [10] = CCTE_Deisenroth_AIME_96WELL_CTox_Inactive: Cytotoxicity Assessment (CTOX) in CCTE's 96-well Estrogen Receptor Transactivation Assay without AIME metabolic competence (metabolism negative), Deisenroth Lab (AID 2284029; active = hit-call score of the fitted dose curve at least 0.9, where 1 is the maximum)
# Method: CCTE_Deisenroth_AIME_96WELL (AIME metabolism assay) is a cell-based, single-readout assay that uses VM7Luc4E2, a human mammary gland/breast cell line, with measurements taken at 24 hour after chemical dosing in a 96-well plate.CCTE_Deisenroth_AIME_96WELL_CTox_Inactive is one of four assay components measured or calculated from the CCTE_Deisenroth_AIME_96WELL assay. It is designed to make measurements of a protease substrate, a type of viability indicator, as detected with substrate cleavage to a fluorescent probe in living cells.CCTE_Deisenroth_AIME_96WELL_CTox_Inactive is a component of the CCTE_Deisenroth_AIME_96WELL assay that measures the effect of retroftting the VM7Luc ERTA assay with the Alginate Immobolization of Metabolic Enzymes (AIME) metabolism method. AIME is optimized to impart phase I hepatic metabolism using phenobarbital/beta-naphthoflavone induced hepatic S9 from male Sprague Dawley rats. Parent chemicals are incubated for 2 hours in the AIME assay prior to transfer to the VM7Luc ERTA assay plate. […] This endpoint evaluates cytotoxicity in metabolism negative mode. Using a type of flourescent probe in VM7Luc cells, loss-of-signal activity can be used to understand loss of viability. This assay endpoint, CCTE_Deisenroth_AIME_96WELL_CTox_Inactive, was analyzed with bidirectional fitting in the ERTA assay. […]
# Chain of Estrogen receptor (Homo sapiens) (P03372 whole entry, looked up): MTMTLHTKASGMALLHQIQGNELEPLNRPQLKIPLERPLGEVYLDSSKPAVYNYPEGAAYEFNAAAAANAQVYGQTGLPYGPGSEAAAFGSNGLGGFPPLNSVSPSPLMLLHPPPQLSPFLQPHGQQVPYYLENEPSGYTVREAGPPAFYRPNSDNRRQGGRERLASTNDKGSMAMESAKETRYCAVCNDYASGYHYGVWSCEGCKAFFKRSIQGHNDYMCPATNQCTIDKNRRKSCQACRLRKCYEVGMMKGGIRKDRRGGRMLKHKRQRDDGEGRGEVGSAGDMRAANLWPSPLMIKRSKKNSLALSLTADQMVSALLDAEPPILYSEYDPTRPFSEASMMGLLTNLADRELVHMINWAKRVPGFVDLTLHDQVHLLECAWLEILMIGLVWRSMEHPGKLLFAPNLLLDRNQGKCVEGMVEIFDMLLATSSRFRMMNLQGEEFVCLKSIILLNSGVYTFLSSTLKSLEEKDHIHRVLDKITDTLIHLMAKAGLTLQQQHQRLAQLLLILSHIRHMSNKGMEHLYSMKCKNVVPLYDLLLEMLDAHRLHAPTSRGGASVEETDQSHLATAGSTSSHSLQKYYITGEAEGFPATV
structure (smiles),measurement,setting,value
OCCCCC(F)(F)C(F)(F)C(F)(F)C(F)(F)F,outcome,[1],inactive
same,outcome,[2],inactive
same,outcome,[3],inactive
OCC(F)(F)C(F)(F)C(F)(F)C(F)(F)C(F)(F)C(F)(F)C(F)(F)C(F)(F)CO,outcome,[1],inactive
same,AC50,[2],15 µM (active)
same,outcome,[3],inactive
CCCCOC(=O)C(C)O (configuration not stated),outcome,[4],inactive
same,outcome,[5],inactive
same,outcome,[6],inactive
same,outcome,[7],inactive
same,outcome,[8],inactive
NC(=O)C(F)(F)C(F)(F)C(F)(F)F,outcome,[1],inactive
same,outcome,[3],inactive
OCC(F)(F)C(F)(F)C(F)(F)C(F)(F)C(F)(F)C(F)(F)CO,outcome,[1],inactive
same,AC50,[2],0.65 µM (active)
same,outcome,[3],inactive
O=C(c1ccccc1)c1ccc(O)cc1O,AC50,[4],42.3 µM (active)
same,outcome,[5],inactive
same,AC50,[6],40.3 µM (active)
same,outcome,[8],inactive
CCCCCCCC/C=C\CCCCCCCC(=O)OCC(O)CO (configuration not stated),outcome,[4],inactive
same,outcome,[6],inactive
same,outcome,[7],inactive
same,outcome,[8],inactive
CCCCC(CC)COC(=O)c1ccc(N(C)C)cc1 (configuration not stated),outcome,[9],inactive
same,outcome,[10],inactive
CC(C)OC=O,outcome,[5],inactive
same,outcome,[6],inactive
same,outcome,[7],inactive
same,outcome,[8],inactive
NC(O)(C(F)(F)F)C(F)(F)F,outcome,[1],inactive
same,outcome,[2],inactive
same,outcome,[3],inactive
OC(O)C(F)(F)C(F)(F)F,outcome,[1],inactive
same,outcome,[3],inactive
O=C1C=CC(=O)N1c1ccccc1,outcome,[4],inactive
same,outcome,[5],inactive
same,outcome,[6],inactive
same,outcome,[7],inactive
same,outcome,[8],inactive
CNS(=O)(=O)C(F)(F)C(F)(F)C(F)(F)C(F)(F)C(F)(F)C(F)(F)C(F)(F)C(F)(F)F,outcome,[1],inactive
same,outcome,[2],inactive
same,outcome,[3],inactive
FC(F)(F)C(F)(F)C(F)(F)C(F)(F)C(F)(F)C(F)(F)C(F)(F)CCI,outcome,[1],inactive
same,outcome,[2],inactive
same,outcome,[3],inactive
OCC(F)(F)C(F)(F)C(F)(F)CO,outcome,[1],inactive
same,outcome,[2],inactive
same,outcome,[3],inactive
NC(=O)C(F)(F)C(F)(F)C(F)(F)C(F)F,outcome,[1],inactive
same,outcome,[3],inactive
C=CC(=O)OCC(F)(F)C(F)(F)C(F)(F)COC(=O)C=C,AC50,[1],4.39 µM (active)
same,AC50,[2],4.25 µM (active)
same,outcome,[3],inactive
C=CC(=O)OCCC(F)(F)C(F)(F)C(F)(F)C(F)(F)F,outcome,[1],inactive
same,outcome,[2],inactive
same,outcome,[3],inactive
CO[Si](C)(CCC(F)(F)C(F)(F)C(F)(F)C(F)(F)C(F)(F)C(F)(F)F)OC,outcome,[1],inactive
same,outcome,[3],inactive
Cc1ccc(O)c(-n2nc3ccccc3n2)c1,outcome,[9],inactive
same,outcome,[10],inactive
same,AC50,[4],51.3 µM (active)
same,AC50,[6],38.2 µM (active)
same,outcome,[8],inactive
CC(=O)CCC(C)C,outcome,[4],inactive
same,outcome,[5],inactive
same,outcome,[6],inactive
same,outcome,[7],inactive
same,outcome,[8],inactive
OCC1CCCO1 (configuration not stated),outcome,[4],inactive
same,outcome,[6],inactive
same,outcome,[8],inactive
CCN(CCO)S(=O)(=O)C(F)(F)C(F)(F)C(F)(F)C(F)(F)C(F)(F)C(F)(F)C(F)(F)C(F)(F)F,outcome,[1],inactive
same,outcome,[2],inactive
same,outcome,[3],inactive
O=C(O)C(F)(F)C(F)(F)C(F)(F)OC(F)(F)F,outcome,[1],inactive
same,outcome,[3],inactive
NC(=O)C(F)(F)C(F)(F)C(F)(F)C(F)(F)C(N)=O,outcome,[1],inactive
same,outcome,[2],inactive
same,outcome,[3],inactive
N#Cc1ccccc1O,outcome,[4],inactive
same,outcome,[5],inactive
same,outcome,[6],inactive
same,outcome,[7],inactive
same,outcome,[8],inactive
O=S(=O)(O)CCC(F)(F)C(F)(F)C(F)(F)C(F)(F)C(F)(F)C(F)(F)C(F)(F)C(F)(F)F,outcome,[1],inactive
same,outcome,[3],inactive
CC(C)(C)c1cc(Cc2cc(C(C)(C)C)c(O)c(C(C)(C)C)c2)cc(C(C)(C)C)c1O,outcome,[4],inactive
same,outcome,[5],inactive
same,outcome,[6],inactive
same,outcome,[8],inactive
O=S(=O)(O)CCC(F)(F)C(F)(F)C(F)(F)C(F)(F)F,outcome,[1],inactive
same,outcome,[2],inactive
same,outcome,[3],inactive
CCCCCCCC/C=C\CCCCCCCC(=O)N(C)CC(=O)O,AC50,[5],124 µM (active)
same,outcome,[7],inactive
same,outcome,[8],inactive
OCC(O)CC(F)(F)C(F)(F)C(F)(F)C(F)(F)F (configuration not stated),outcome,[1],inactive
same,outcome,[2],inactive
same,outcome,[3],inactive
CCOC(OCC)OCC,outcome,[4],inactive
same,outcome,[5],inactive
same,outcome,[6],inactive
same,outcome,[8],inactive
CCN=C1C=CC(=C(c2ccc(N(CC)CC)cc2)c2ccc(N(CC)CC)cc2)c2ccccc21,AC50,[5],59.1 µM (active)
same,AC50,[7],57.3 µM (active)
same,outcome,[8],inactive
